Test results taken from PubChem BioAssay (NCATS).
Records with an inconclusive call do not appear. Activity calls are given as the source filed them. Calls follow the shape of the full dose curve.

The molecules below were run against Atrial natriuretic peptide receptor 1 (Homo sapiens) (UniProt P16066) (assay: Natriuretic polypeptide receptor (hNpr1) antagonism - Pilot CMLD screen (AID 1347052;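 also: HEK293 cells with hNpr1 stimulated by hNppA peptide at 0.1 nM; cGMP level read as GloSensor luciferase luminescence after agonist stimulation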)). Settings: HEK293 hNpr1 GloSensor cGMP luminescence, ANP-stimulated; series mostly up to 9.22 µM.
Atrial natriuretic peptide receptor 1 (Homo sapiens), sequence (P16066 whole entry, looked up): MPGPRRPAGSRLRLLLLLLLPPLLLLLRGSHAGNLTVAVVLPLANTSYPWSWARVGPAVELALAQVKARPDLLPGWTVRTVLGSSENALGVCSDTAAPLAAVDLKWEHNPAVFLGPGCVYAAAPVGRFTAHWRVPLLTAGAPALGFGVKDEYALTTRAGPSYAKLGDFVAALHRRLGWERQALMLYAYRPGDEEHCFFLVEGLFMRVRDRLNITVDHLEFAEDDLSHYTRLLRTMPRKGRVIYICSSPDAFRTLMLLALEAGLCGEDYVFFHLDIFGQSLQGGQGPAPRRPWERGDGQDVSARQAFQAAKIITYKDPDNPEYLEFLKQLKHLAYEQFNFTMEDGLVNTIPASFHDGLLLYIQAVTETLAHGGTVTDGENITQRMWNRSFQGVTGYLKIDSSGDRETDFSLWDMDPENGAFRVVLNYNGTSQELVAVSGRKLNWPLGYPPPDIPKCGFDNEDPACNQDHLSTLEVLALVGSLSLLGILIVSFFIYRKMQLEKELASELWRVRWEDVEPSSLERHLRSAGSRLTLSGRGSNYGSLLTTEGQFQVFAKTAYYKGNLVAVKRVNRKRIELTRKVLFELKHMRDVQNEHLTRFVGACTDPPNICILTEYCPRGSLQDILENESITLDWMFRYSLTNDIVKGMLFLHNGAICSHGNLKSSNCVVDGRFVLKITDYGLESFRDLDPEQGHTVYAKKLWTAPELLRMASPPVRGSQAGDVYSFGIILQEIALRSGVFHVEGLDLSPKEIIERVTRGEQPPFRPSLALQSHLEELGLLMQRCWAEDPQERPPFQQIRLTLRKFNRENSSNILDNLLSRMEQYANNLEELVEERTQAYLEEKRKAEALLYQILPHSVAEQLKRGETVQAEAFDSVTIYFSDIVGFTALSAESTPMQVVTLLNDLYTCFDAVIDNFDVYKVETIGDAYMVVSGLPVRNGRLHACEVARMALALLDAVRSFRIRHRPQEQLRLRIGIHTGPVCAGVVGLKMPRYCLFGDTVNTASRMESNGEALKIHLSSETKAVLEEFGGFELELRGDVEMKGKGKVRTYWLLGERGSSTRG

Potency, inactive:
CCN1C(=O)[C@@H]2[C@H]3[C@H](O)[C@H](O)CC(=NOCC[C@@H]4C=C[C@H](OC(C)=O)[C@@H](COC(C)=O)O4)[C@@H]3CC[C@H]2C1=O
CSc1nnc2c(n1)C[C@H](c1ccccc1)[C@@H](C)[C@@H](C(=O)N1CCCC1)C2
CCN(CC)CCCN=C1NC(c2cccc(C(F)(F)F)c2)C(C(=O)OC)=C(C)N1CC (stereo not given)
CCCCC1=CC2=CC(=O)C(C)(OC(=O)c3cnc4ccccc4n3)C(=O)C2=CO1 (stereo not given)
COCCN1C=C2C(=O)C(C)(OC(=O)C3CCCC3)C(=O)C(c3ccccc3)=C2C=C1CCCC(=O)OC (stereo not given)
C#CCCOC(=O)N1C2=NC(C(=O)OC)=C(C(=O)OC)[C@@H]3N(C)c4ccccc4[C@]23C[C@H]1C(=O)OC
COC(=O)[C@H]1[C@@H](c2cccc(C(F)(F)F)c2)NC(=O)N(Cc2ccccc2)[C@@H]1C
O=C1c2ccccc2C(=O)N1CCCC[C@]12Cc3c(ccc4ccccc34)[C@H](O1)c1c(cc(-c3ccccc3)oc1=O)O2
COC(=O)N1C2CC3(C)C=C(C)OC1(C)C3c1ccccc12 (stereo not given)
CCCC[C@]12Cc3cc(C#N)ccc3[C@H](O1)c1c(c3ccccc3oc1=O)O2
C=CC[C@@H]1C=C[C@H](ON=C[C@@H](C)[C@H](OCc2ccccc2)C(C)C)[C@H](CO)O1
CCOC(=O)C(c1ccc(OC)c(OC)c1)C1c2ccccc2C=C(C)N1C(=O)OC (stereo not given)
C[C@@H]1[C@@H](c2ccccc2)Cc2nc3ccccc3nc2C[C@H]1C(=O)N1CCCC1
Cc1noc(C)c1S(=O)(=O)N1CCc2nc(-c3ccccc3)c3c(c2C1)CO[C@@H](C)C3
C=C(C(C)=O)C(O)c1ccc(Cl)cc1 (stereo not given)
COCCN1C(=O)NC(c2cccc(F)c2)C(C(=O)OC)=C1C (stereo not given)
C=CCOC(=O)NC(c1ccc(F)c(F)c1)C(C(=O)COC)C(=O)OC (stereo not given)
COCCN1C(=O)N[C@@H](c2cccc(C(F)(F)F)c2)[C@H](C(=O)OC)[C@H]1C
COC(=O)N(C=Cc1ccc(OC)cc1)CCc1ccc(OC)c(OC)c1
COc1ccc2c(c1)C(NC(=O)C(F)(F)F)CC21CCCCC1 (stereo not given)
COC(=O)[C@@]1(C=C2c3ccc(OC)cc3[C@@H](OC)[C@@H]2C)[C@@H]2C=CC[C@@H]21
COC(=O)CC=C[C@@H](C)[C@@H](Cc1ccccc1Br)OC
COc1cc2c(cc1OC)[C@@H]1O[C@](CCCCN3C(=O)c4ccccc4C3=O)(C2)OC2=C1C(=O)CC(C)(C)C2
CC(C)=CCN1C(=O)C2(CC(C)=C[C@@H](C)O2)c2c(Br)cccc21 (stereo not given in full)
COC(=O)CCCC1=CC2=CC(=O)C(C)(OC(=O)c3cccs3)C(=O)C2=CN1CCc1ccccn1 (stereo not given)
C=CCOC(=O)N[C@H](c1cccc(C(F)(F)F)c1)C(C(C)=O)C(C)=O
CC1=CC[C@@H](C)O[C@@]2(C1)C(=O)N(Cc1ccc(Br)cc1)c1ccccc12
C#CC1(O)C(OC)=CC2C(=O)C1C(c1ccccc1)C2C (stereo not given)
C=CCN1c2ccccc2[C@]23C[C@@H](C(=O)OC)N(C(=O)OCC)C2=NC(C(=O)OC)=C(C(=O)OC)[C@H]13
COc1cccc2c1C1(CCCCC1)CC2NC(=O)C(F)(F)F (stereo not given)
O=C1CCCC(C(C(=O)OCc2ccccc2)C(=O)OCc2ccccc2)C1 (stereo not given)
COC(=O)CC=C1c2ccccc2[C@@H](OC)[C@@H]1C
COC(=O)C1=C(C(=O)OC)[C@@H]2N(C)c3ccccc3[C@@]23C[C@@H](C(=O)OC)N(C(=O)NC(C)(C)C)C3=N1
Cc1ccc(S(=O)(=O)NC(CCc2ccccc2)CC(=O)C(C)(C)C)cc1 (stereo not given)
C[C@@H]1C=CCCO[C@]12C(=O)N(CC1CC1)c1cccc(Br)c12
CC(C)Nc1oc(-c2ccccc2)nc1-c1ccc(C(F)(F)F)cc1
COC(=O)c1ccccc1C[C@]1(C(=O)OC)C=C[C@H](C)[C@@H](c2ccccc2)N1C(=O)C(F)(F)F
OC[C@H]1O[C@H](C#Cc2ccccc2)C=C[C@@H]1O
O=C(NN=C1C[C@@H](O)[C@H](O)[C@H]2[C@@H]3C(=O)N(C[C@@H]4CCCO4)C(=O)[C@@H]3CC[C@H]12)OCc1ccccc1
CCC(=O)C[C@@H](NC(=O)OC)c1ccccc1
